{"source": "PubChem BioAssay AID686978", "about": "(National Center for Advancing Translational Sciences (NCATS), 2013)", "note": "Several values for one entry are separate records, joined by “and”; a condition that tells them apart may be missing. Identical values can stand only once. In all, about 420,000 compounds went through this assay and about 64,000 (15%) were called active. About 27% were inconclusive and are not listed. The call rests on the fitted dose curve; in most records, active means well fitted inhibition curve with a large enough effect; inconclusive means small, poorly fitted or top-dose-only effect; inactive means flat fitted curve, though single readings scatter. These entries were drawn from the full list. Entries that show only a call come without a potency. Potency means the concentration at half of the fitted maximal effect."}
{"test": "qHTS for Inhibitors of human tyrosyl-DNA phosphodiesterase 1 (TDP1): qHTS in cells in absence of CPT; further: nearly all actives have a fitted effect of over 55% in size", "settings": "DT40 Tdp1-/- hTDP1 cells, no CPT, ATP luminescence, 48 h; activity change, negative = growth inhibition: at 46.2 µM (top of the series)", "procedure,_shortened": "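No-CPT arm: Tdp1-/-;hTDP1 DT40 cells (400/well) plus compounds, incubated ≥48 hr at 37 °C. Readout CellTiter-Glo luminescence.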"}
{"smiles": "CN(CC(=O)NC1CCCCC1)S(=O)(=O)c1cccc2cccnc12", "Potency": "inactive"}
{"smiles": "C[C@H](CO)N1C[C@H](C)[C@@H](CN(C)C(=O)Nc2ccc3c(c2)OCO3)Oc2c(cccc2N(C)C)C1=O", "Potency": "inactive"}
{"smiles": "COc1ccc(NC(=O)c2cnc(Nc3ccc(C)c(Cl)c3)c3ccccc23)cc1OC", "Potency": "inactive"}
{"smiles": "O=C(NC(=S)Nc1ccc(NC(=O)c2cccs2)cc1)c1ccc([N+](=O)[O-])cc1", "Potency": "inactive"}
{"smiles": "CCCC12CN3CC(C)(CN(C1)C3c1ccccc1Cl)C2=O", "note": "(stereo not given)", "Potency": "inactive"}
{"smiles": "Cc1ccc(N/C=C/C(=O)c2ccccc2)cc1C", "Potency": "inactive"}
{"smiles": "COc1ccc(-c2sc3ccc(OC)cc3c2C#Cc2ccccn2)cc1", "Potency": "18.4 µM (active)"}
{"smiles": "COc1ccc(Cc2nnc(N/N=C/c3ccccc3O)[nH]c2=O)cc1OC", "Potency": "0.0206 µM (active)"}
{"smiles": "CN(C)c1nc(N)nc(CSc2ccccn2)n1", "Potency": "inactive"}
{"smiles": "CCn1c(SCC(=O)Nc2sc(C)c(C)c2C#N)nnc1C1CC1", "Potency": "inactive"}
{"smiles": "CCCC(=O)Nc1nc2ccc(NC(=O)c3cccnc3)cc2s1", "Potency": "9.2 µM (active)"}
{"smiles": "CSc1ncccc1C(=O)Nc1ccc2c(c1)OCO2", "Potency": "inactive"}
{"smiles": "CC(=O)Nc1c(C)nn(-c2ccccc2)c1N1CCC(C(=O)Nc2cc(Cl)ccc2C)CC1", "Potency": "inactive"}
{"smiles": "N#CC1=C(N)N(c2ccc(F)cc2)C(=O)C1", "Potency": "inactive"}
{"smiles": "COc1cc(CN(C(=O)c2ccccc2Br)c2ccccn2)cc(OC)c1OC", "Potency": "13 µM (active)"}
{"smiles": "CC(=O)c1c(C)[nH]c(C(=O)CN2C(=O)NC(C)(C)C2=O)c1C", "Potency": "inactive"}
{"smiles": "COc1ccc(C(=O)O)cc1S(=O)(=O)NC1CCN(Cc2ccccc2)CC1", "Potency": "inactive"}
{"smiles": "Cc1ccc(/C=N/NC(=O)C2=NNC(c3ccccc3)(c3ccccc3)C2)c(O)c1", "Potency": "4.11 µM (active)"}
{"smiles": "COc1ccc(S(=O)(=O)c2c[nH]c(=S)[nH]c2=O)cc1Cl", "Potency": "inactive"}
{"smiles": "COc1cc(Cl)c(C)cc1NC(=O)CSc1nnc(-c2cccnc2)n1Cc1ccco1", "Potency": "inactive"}
{"smiles": "COc1ccc(Oc2ncc3nc(C)c(=O)n(-c4ccccc4)c3n2)cc1", "Potency": "inactive"}
{"smiles": "Cc1c(NC(=S)Nc2ccccc2)c(=O)n(-c2ccccc2)n1C", "Potency": "inactive"}
{"smiles": "CC(=O)c1c(C)oc2ccc(NS(=O)(=O)c3ccc(C(=O)O)cc3)cc12", "Potency": "inactive"}
{"smiles": "Cc1ccc(C(=O)N/N=C/c2cccc3ccccc23)cn1", "Potency": "inactive"}
{"smiles": "CCCC(=O)N(CCc1ccccc1)Cc1nc2ccccc2c(=O)[nH]1", "Potency": "inactive"}
{"smiles": "CCC(C)(C)n1nnnc1C(c1cccs1)N1CCN(c2nc3ccccc3s2)CC1", "note": "(stereo not given)", "Potency": "15.8 µM (active)"}
{"smiles": "C=CCNC(=S)NNC(=O)c1ccc(Br)o1", "Potency": "inactive"}
{"smiles": "O=C(NCCCn1ccnc1)c1cc(-c2ccccc2)on1", "Potency": "7.31 µM (active)"}
{"smiles": "O=C(CCc1ccc(S(=O)(=O)N2CCOCC2)cc1)OCC(=O)c1ccc(Br)cc1", "Potency": "inactive"}
{"smiles": "CC(=O)N(Cc1cc(=O)[nH]c2ccccc12)c1ccc(C)cc1C", "Potency": "inactive"}
{"smiles": "CC(C)CCNC(=O)CSc1nc2ccccc2nc1Cc1ccc(Cl)cc1", "Potency": "inactive"}
{"smiles": "CCOC(=O)c1c(C)[nH]c(C)c1S(=O)(=O)N(C)CC(=O)Nc1ccccc1C", "Potency": "inactive"}
{"smiles": "CCOC(=O)C1=C(c2ccc(OC)cc2)C(=O)c2ccccc2C1=O", "Potency": "1.46 µM (active)"}
{"smiles": "CN(CC(=O)O)S(=O)(=O)c1ccc2oc3ccccc3c2c1", "Potency": "inactive"}
{"smiles": "NC(=NC(=O)c1ccccc1)C1=C(O)CCC1=O", "Potency": "inactive"}
{"smiles": "CCN(CC(=O)NCc1ccco1)S(=O)(=O)c1ccc(F)cc1", "Potency": "inactive"}
{"smiles": "N=c1c2c3c(sc2ncn1N)CCCC3", "Potency": "inactive"}
{"smiles": "O=C(NCCCn1ccnc1)C1CCCN(S(=O)(=O)c2cc(Cl)ccc2Cl)C1", "note": "(stereo not given)", "Potency": "inactive"}
{"smiles": "COc1ccc(N2C(=O)CC(N3CCC(C(N)=O)CC3)C2=O)cc1", "note": "(stereo not given)", "Potency": "inactive"}
{"smiles": "CCOc1ccccc1/C=c1\\sc2nc(-c3ccco3)nn2c1=O", "Potency": "inactive"}
{"smiles": "O=C(Nc1ccccc1F)C1C2C=CC3(O2)C1C(=O)N(c1cccnc1)C3C(=O)NC1CCCCC1", "note": "(stereo not given)", "Potency": "inactive"}
{"smiles": "CN(C)/C=C(/C(=O)c1ccccc1Cl)S(C)(=O)=O", "Potency": "inactive"}
{"smiles": "OCc1ccc(OCCCOc2cccc3cccnc23)cc1", "Potency": "inactive"}
{"smiles": "O=C(Nc1ccon1)c1cccc(Cl)c1", "Potency": "inactive"}
{"smiles": "CC(=O)c1cccc(-c2cnc3c(NC=O)cc(-c4ccccc4Oc4ccccc4)cn23)c1", "Potency": "14.6 µM (active)"}
{"smiles": "COc1ccc(Oc2coc3cc(OC(=O)c4cncc(Br)c4)ccc3c2=O)cc1", "Potency": "inactive"}
{"smiles": "CCOc1ccc(CCNC(=O)COC(=O)CCS(=O)(=O)c2ccc(C)cc2)cc1OCC", "Potency": "inactive"}
{"smiles": "O=P(O)(O)OC[C@H](O)CO", "Potency": "inactive"}
{"smiles": "O=C(Nc1nnc(S(=O)(=O)N2CCCCCC2)s1)c1cccc(Br)c1", "Potency": "4.61 µM (active) and 20.6 µM (active)"}
{"smiles": "CC(=O)c1cc(C#N)c(N2CC(C)OC(C)C2)nc1C", "note": "(stereo not given)", "Potency": "inactive"}
{"smiles": "O=C1c2ccccc2C(O)N1Cc1ccccc1", "note": "(stereo not given)", "Potency": "inactive"}
{"smiles": "COc1ccccc1C(=O)NN1C(=O)C2C3C=CC(O3)C2C1=O", "note": "(stereo not given)", "Potency": "inactive"}
{"smiles": "O=S(=O)(O)c1nc2ccccc2n1Cc1ccc(Cl)cc1", "Potency": "inactive"}
{"smiles": "O=C(Cc1ccc(-n2c(=O)c3sccc3n(Cc3ccc(F)cc3)c2=O)cc1)NCc1ccco1", "Potency": "18.4 µM (active)"}
{"smiles": "Cc1ccc(Nc2c(O)nc[nH]c2=O)cc1C", "Potency": "inactive"}
{"smiles": "COC(=O)C1=C(C(=O)OC)[C@@H]2N(C)c3ccccc3[C@@]23C[C@@H](C(=O)OC)N(C(=O)c2ccco2)C3=N1", "Potency": "inactive"}
{"smiles": "CC(=O)c1nc2ccccc2n1Cc1ccccc1", "Potency": "inactive"}
{"smiles": "COC(=O)c1cn(C(=O)c2ccc(Cl)cc2)c2ccccc12", "Potency": "inactive"}
{"smiles": "CC1=C(C(=O)N(C)C)C(c2ccccc2OC(F)F)NC(=O)N1", "note": "(stereo not given)", "Potency": "inactive"}
{"smiles": "COc1cccc(OCCCN2CCCCCC2)c1", "Potency": "inactive"}
{"smiles": "CCOc1ccc(N/C=C/C(=O)c2ccccc2)cc1", "Potency": "inactive"}
{"smiles": "Cc1cc(C)cc(C(=O)NC(CC(N)=O)c2ccc(N3CCC(N4CCCCC4)CC3)c([N+](=O)[O-])c2)c1", "note": "(stereo not given)", "Potency": "inactive"}
{"smiles": "COc1ccc(S(=O)(=O)NCC(c2ccc(N(C)C)cc2)N2CCc3ccccc32)cc1OC", "note": "(stereo not given)", "Potency": "inactive"}
{"smiles": "COCCNC(=O)COc1ccc(C)c(C)c1", "Potency": "inactive"}
{"smiles": "O=C(Nc1cc(C(F)(F)F)ccc1Cl)c1cc(C2CC2)on1", "Potency": "inactive"}
{"smiles": "O=C(COC(=O)CCc1ccc(S(=O)(=O)N2CCOCC2)cc1)Nc1cccc(Cl)c1", "Potency": "inactive"}
{"smiles": "Cc1cccc([C@@H]2[C@@H]3C(=O)N(C)C(=O)[C@@H]3[C@@H]3C(=O)Nc4ccccc4C(=O)N23)c1", "Potency": "inactive"}
{"smiles": "O=C(CCC(=O)N/N=C/c1ccc(Br)o1)N/N=C/c1ccc(Br)o1", "Potency": "inactive"}
{"smiles": "C[C@H]1CN([C@@H](C)CO)C(=O)CCCn2nncc2CO[C@@H]1CN(C)Cc1ccc(Oc2ccccc2)cc1", "Potency": "18.4 µM (active)"}
{"smiles": "C[N+](C)(C)CCNC(=O)c1c[nH]c2ccccc12", "Potency": "inactive"}
{"smiles": "CCOc1n[nH]c(-c2ccccc2)n1", "Potency": "inactive"}
{"smiles": "CN1CCN(C2Cc3ccc(Cl)cc3Sc3ccc(F)cc32)CC1", "note": "(stereo not given)", "Potency": "18.4 µM (active)"}
{"smiles": "Cc1ccc(S(=O)(=O)NCc2cn3ccsc3n2)c(C)c1", "Potency": "inactive"}
{"smiles": "CCOC(=O)C(C(=O)OCC)C(C#N)c1ccccc1", "note": "(stereo not given)", "Potency": "inactive"}
{"smiles": "Cc1[nH]n(-c2ccc(Cl)cc2)c(=O)c1/C=N/n1c(C)nc2ccccc2c1=O", "Potency": "18.4 µM (active)"}
{"smiles": "COCC(=O)Nc1c(I)c(C(=O)NCC(O)CO)c(I)c(C(=O)N(C)CC(O)CO)c1I", "note": "(stereo not given)", "Potency": "inactive"}
{"smiles": "Cc1cccc(C)c1NC(=O)N1CC=C(n2c(=O)[nH]c3ccccc32)CC1", "Potency": "20.6 µM (active)"}
{"smiles": "CCN1CCC(O)(/C=C/c2ccc(C)cc2)C(C(=O)/C=C/c2ccc(C)cc2)C1", "note": "(stereo not given)", "Potency": "4.61 µM (active)"}
{"smiles": "NS(=O)(=O)c1ccc(N2C(=O)C3C4CC(C(Br)C4Br)C3C2=O)cc1", "note": "(stereo not given)", "Potency": "inactive"}
{"smiles": "CSc1ccc(S(=O)(=O)NCC(=O)OCC(=O)NC2(C#N)CCCCC2)cc1[N+](=O)[O-]", "Potency": "inactive"}
{"smiles": "COc1ccccc1CNc1ncnc2ccc(-c3c(C)noc3C)cc12", "Potency": "11.6 µM (active)"}
{"smiles": "O=C(Nc1ccc2c(c1)OCCO2)C1CCCC1", "Potency": "inactive"}
{"smiles": "Cc1cc(-c2cccs2)nc(-n2cccc2)n1", "Potency": "inactive"}
{"smiles": "CC(C)Cc1nn2c(=O)cc(O)nc2s1", "Potency": "inactive"}
{"smiles": "Cc1ccc(CCNC(=O)c2ccc3c(c2)N(Cc2cc(C)ccc2C)C(=O)c2ccccc2S3=O)cc1", "note": "(stereo not given)", "Potency": "11.6 µM (active)"}
{"smiles": "COc1ccccc1NC(=O)N(O)C1(C#N)CCCCC1", "Potency": "inactive"}
{"smiles": "CCN1CCN(CC(=O)Nc2sc3c(c2C#N)CCC3)CC1", "Potency": "inactive"}
{"smiles": "COc1ccc(CCNC(=O)Nc2ccc3c(c2)c(=O)n(C)n3C)cc1OC", "Potency": "inactive"}
{"smiles": "Cn1nnnc1SCC(=O)Nc1nc2ccccc2s1", "Potency": "inactive"}
{"smiles": "O=C(NC1CCCC1)C(c1ccc(N2CCOCC2)cc1)N(C(=O)c1ccco1)c1ccccc1F", "note": "(stereo not given)", "Potency": "inactive"}
{"smiles": "CC1(C(=O)O)CCN1C(=O)/C=C/c1ccccc1", "note": "(stereo not given)", "Potency": "inactive"}
{"smiles": "O=C(NC1CCCCC1)C1CC(=O)N(CCc2ccccc2)C1", "note": "(stereo not given)", "Potency": "inactive"}
{"smiles": "COc1ccc(S(=O)(=O)N2CCc3ccccc32)cc1C(=O)Nc1cc(S(C)(=O)=O)ccc1Cl", "Potency": "4.61 µM (active)"}
{"smiles": "O=C(Nc1ccc2nc(SCC(=O)N3CCCc4ccccc43)sc2c1)c1ccc(Cl)cc1", "Potency": "5.8 µM (active)"}
{"smiles": "CCC(=O)Nc1ccc2nc(SCC(=O)N3CCc4ccccc43)sc2c1", "Potency": "10.3 µM (active)"}
{"smiles": "COc1ccc(S(=O)(=O)N2CCC(C(=O)NCCC(=O)NCCc3cccc(F)c3)CC2)cc1", "Potency": "inactive"}
{"smiles": "COc1cccc(CNC(=O)c2cccnc2Sc2ccc(Cl)cc2)c1", "Potency": "inactive"}
{"smiles": "COC(=O)c1cc(NC(=O)CN2CCN(C(C)=O)CC2)cc(C(=O)OC)c1", "Potency": "inactive"}
{"smiles": "CCc1ccccc1OCCSc1nc(-c2cccs2)nc2cc(=O)[nH]n12", "Potency": "inactive"}
{"smiles": "C=CCn1nc(-c2ccccc2)c2c(C)onc2c1=O", "Potency": "inactive"}
{"smiles": "NC(=O)COC(=O)c1ccc2c(c1)C(=O)N(Cc1ccco1)C2=O", "Potency": "inactive"}
{"smiles": "COc1ccc(NC(=O)C/C(C)=N/NC(=O)c2cnccn2)cc1Cl", "Potency": "inactive"}
{"smiles": "CCOC(=O)C1CCc2nc3ccccc3c(=O)n21", "note": "(stereo not given)", "Potency": "inactive"}
{"smiles": "CCC1=NN2C(=N)/C(=C/c3cc(C)n(-c4ccccc4)c3C)C(=O)N=C2S1", "Potency": "inactive"}
{"smiles": "O=C(O)c1ccc(N/N=C/c2ccc3ncccc3c2)cc1", "Potency": "inactive"}
